The text below walks through data of the supplement of paper PMC6555819.

The experiment concerns VDR:RXRa (NR concentration 270 nM, RXRa partner concentration 90 nM). Nature of the experiment: PBM binding z-score (relative to random genomic background probes); higher = stronger binding; sequences stand for … in GC…GCGATTGACAGCGTAGAATGAAGG
The procedure: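 Protein-binding microarray (Agilent 4x180K custom design, double-stranded 60-nt probes: 5' GC cap, 34-nt variable region, 24-nt constant primer region; full probe sequence given). Purified or IVT nuclear receptor:RXRα heterodimers (3:1 NR:RXRα, mostly 270:90 nM) or homodimers were incubated for 1 h in PBS with 2% milk and no ligand, then detected with Alexa488 antibodies. Fluorescence from o1-orientation probes (~5 replicates averaged) was converted to z-scores against 500 random hg19 background probes. Variable regions are seed direct-repeat (DR0–DR5) sites, all their single-nucleotide variants and half-site ablations.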
On to GCCACTGGGGCATCAGCAGGTTACCATAACTTAA, for which the PBM binding z-score was -0.378.
Under GGAACGACGGCAAGTTGATAGCAGAGTTTGATGG stands -0.532; under ACTAGCAGGCCAAGGGTCACTTAAGATTAGTCCG, 2.88; under CAGCGTAGGTCAGGGCCAGTATAGGAGGAACGTT, 0.388.
Turning to ATAGAAAGGTCGAGGTGAGTATAGAGAAAGGGAA, the PBM binding z-score was 2.79.
Consider GCTGCTAGGTCAGATTGGTCAGCTAACGGGTACG, for which the PBM binding z-score worked out at 0.624.
In turn, CTTCCAAGGTCAAGGTCAGTGAAAGAGACTCGAA registered a PBM binding z-score of 4.87.
Take GCTGCTAGGTCAACTTATGGTCAGCTAAAGCTCG: the PBM binding z-score is 2.04.
Under TAGCCTAGGTCATGGGCCAGTATCCCACGCGAAC stands 1.76; under TCTGCTAGGTAAACGATGGTCAGCTAATCTGCTA, -0.409; under TGACCAAGGTGAGCTGAGGTCGTTGATCCAACTC, 3.9.
Under TCTAGCAGGCCAGAGGGTCATTCAAGAGGTACGG stands 2.25.
Under TCGTGTAGATCAGCAGGTTAAGAAAGCTGGCCAA stands 0.0438; under CCTATTAGTTGACCATAAGGGCCACCGAAGCTCG, 0.0922; under GGAACGAGAGCATTCGAGTTGATAGCATGGCGAT, -0.115.
TCTGCTAGGTCAGCTGGTCAGCTAACGAGCTGCC showed a PBM binding z-score of 0.12.
For GCTAGTTGGTCAGTAAAAGGTCCCACACCGGTCG, the PBM binding z-score was -0.352.
With TCTTGTAGATCAATAGAGGTTAAGTAAGTGCGCT, the PBM binding z-score amounted to 2.65.
The sequence TCAGACAGGTGAAGGCAACTCAGGTACGCAGTCG yielded a PBM binding z-score of 0.552.
Under CCTACTGGGCCACGACAGGTCATTGATTCAGTGA stands 1.32.
The sequence AACTCTAGGTAACCAAGTTCAGTGAATGCCGAAC yielded a PBM binding z-score of 3.64.
As to TGAATGAGGTTATAAGATCAGGCAACGTTGCAAA, the PBM binding z-score worked out at 0.915.
Consider CGAACGAGGGCATGGGTTGATAGCAAATGCCGAT, for which the PBM binding z-score is 1.45.
In turn, AATACAGGGTCCCTAGGCCAGAGTAGGTACGAAT came in with a PBM binding z-score of -0.389.
Consider CCTGCTAGGTCAACGGTCAGCTAAAGCAGCTCGC, for which the PBM binding z-score was 1.58.
Take CGTCCAAGGTCGTAGGAGGTCAGTGAAGACAGAT: the PBM binding z-score is 5.47.
Turning to GGGACGAGGGCAAGTTGATAGCAGAGTTTGATGG, the PBM binding z-score is 1.29.
As to AGAATGATGTTAAGATCAGGGAAACAGAATACAT, the PBM binding z-score is -0.114.
For the sequence TCATATAGGTAATGCAGGTGAAAGTCGGCATCTA, the PBM binding z-score turned out to be 0.862.
Consider TCTTGTAGATCAGCAGGTAAAGAAAGCTGGCCAA, for which the PBM binding z-score was -0.142.
CCTCGGAGGACAGAAGGGCAGAGCTGTCCGCTTT gave a PBM binding z-score of -0.902.
TCATAGAGGTAAAGGTGAAAGTCGAACGATATGA registered a PBM binding z-score of 0.788.
In turn, ATCGAAAGTTCGTGAGGTGAGTATACAGAAAGGC gave a PBM binding z-score of 2.02.
In turn, ATCGAAAGGTCGACGACGTGAGTATACACCGTTT displayed a PBM binding z-score of 2.25.
Under GCTGGCAGGCCATTTGGGTCACTCAATGACGGGC stands 1; under CCTAGCAGGCCCGGGTCACTCAAGCATTTCGCTT, 1.43; under CGTCCAACGTCAGAGAGGTCAGTGAATGCCGAGT, 3.23.
As for TAGCCTAGGTCATTCAGGGGCCAGTCTAGAAAGC, the PBM binding z-score came to 2.76.
In turn, TGAATGAGGTGATAAGATCAGGGAACGTTGCAAA yielded a PBM binding z-score of -0.169.
Regarding ATCTCTACGTAAGACTCAGTTCAGTGAAGAACGC, the PBM binding z-score stood at 0.645.
